Assay [1] relates to Vero E6 infected with SARS-CoV-2. The experiment in a line: morphology score (similarity to uninfected cells); higher = more like uninfected cells. As to conditions: 24 h.
Assay [2] has the same test system. Kind of assay: SARS-CoV-2 infection rate relative to infected DMSO; higher = more infection, active = 60 or less. As to conditions: 24 h.

In the case of `CCO[C@H]1O[C@@H]2O[C@@]3(C)CC[C@H]4[C@H](C)CC[C@@H]([C@H]1C)[C@@]24OO3` [artemotil] (10 µM), in assay [1], the morphology score was -0.085. The SARS-CoV-2 infection rate in assay [2] was 113% (inactive).

As for `O=c1ccc2cc(O[C@@H]3O[C@H](CO)[C@@H](O)[C@H](O)[C@H]3O)c(O)cc2o1` [esculin] (10 µM), in assay [1], the morphology score was 0.15. The SARS-CoV-2 infection rate in assay [2] is 111% (inactive).

In assay [1], `COc1ccc2c(c1)C(C(=O)N(Cc1ccc(N(C)C)cc1)c1ccc(C(C)C)cc1)CCC2` (centres undefined) (10 µM) came in with a morphology score of 0.106. For the same compound, the SARS-CoV-2 infection rate in assay [2] is 85.5% (inactive).

On to `CC(C)c1c(NC(=O)Nc2ccc(Cl)cc2)c(=O)n(-c2ccccc2)n1C` (10 µM), for which the morphology score in assay [1] is 0.0113. In assay [2], the SARS-CoV-2 infection rate is 112% (inactive).

Take `Nc1ncnc2[nH]nc(Nc3ccc(F)cc3)c12` (0.833333 µM): in assay [1], the morphology score is -0.00281. Besides, the SARS-CoV-2 infection rate in assay [2] was 95.5% (inactive).

For the compound `CC1C=CC=CCCC=CC=CC=CC=CC(OC2OC(C)C(O)C(N)C2O)CC2OC(O)(CC(O)C(O)CCC(O)CC(O)CC(O)CC(=O)OC(C)C(C)C1O)CC(O)C2C(=O)O` (centres undefined) [nystatin] (10 µM), in assay [1], the morphology score was -0.0648. In addition, the SARS-CoV-2 infection rate in assay [2] is 116% (inactive).

In assay [1], `CC[C@@H](CO)NC(=O)[C@@H]1C=C2c3cccc4c3c(cn4C)C[C@H]2N(C)C1` [methysergide] (10 µM) came in with a morphology score of 0.0741. In addition, the SARS-CoV-2 infection rate in assay [2] was 110% (inactive).

The compound `CO[C@H]1CC[C@H](N(c2cc(C3=CCCCC3)sc2C(=O)O)C(=O)[C@H]2CC[C@H](C)CC2)CC1` (10 µM) showed a morphology score in assay [1] of 0.155. The SARS-CoV-2 infection rate in assay [2] is 83% (inactive).

Consider `NCCCCCC(O)(P(=O)(O)O)P(=O)(O)O` [neridronic-acid] (10 µM), for which the morphology score in assay [1] was found to be 0.208. Besides, the SARS-CoV-2 infection rate in assay [2] was 91% (inactive).

In the case of `C=CC(=O)N1CCC(Oc2cc3c(Nc4ccc(Cl)c(Cl)c4F)ncnc3cc2OC)CC1` [poziotinib] (10 µM), the morphology score in assay [1] was -0.0962. Besides, the SARS-CoV-2 infection rate in assay [2] is 108% (inactive).

`CCC(CC)O[C@@H]1C=C(C(=O)O)C[C@H](N)[C@H]1NC(C)=O` [oseltamivir-carboxylate] (10 µM): the morphology score in assay [1] is -0.0548. Besides, the SARS-CoV-2 infection rate in assay [2] was 102% (inactive).

`N#Cc1nn(-c2c(Cl)cc(C(F)(F)F)cc2Cl)c(N)c1[S+]([O-])C(F)(F)F` (centres undefined) [fipronil] (10 µM): the morphology score in assay [1] amounted to 0.0672. The SARS-CoV-2 infection rate in assay [2] is 102% (inactive).

In assay [1], `CCc1cc(-c2[nH]nc(C)c2-c2ccc3c(c2)OCCO3)c(O)cc1O` (0.833333 µM) displayed a morphology score of 0.075. For the same compound, the SARS-CoV-2 infection rate in assay [2] was 114% (inactive).

For the compound `CC(C)NCC(O)c1ccc(N)c(C#N)c1` (centres undefined) [cimaterol] (10 µM), the morphology score in assay [1] is -0.059. Moreover, the SARS-CoV-2 infection rate in assay [2] was 104% (inactive).

Compound `NS(=O)(=O)c1cc2c(cc1C(F)(F)F)NCNS2(=O)=O` [hydroflumethiazide] (10 µM) yielded a morphology score in assay [1] of 0.112. Besides, the SARS-CoV-2 infection rate in assay [2] is 112% (inactive).

`CCCCOC(=O)c1ccccc1Nc1cccc(C(F)(F)F)c1` [ufenamate] (10 µM) gave a morphology score in assay [1] of 0.129. Further, in assay [2], the SARS-CoV-2 infection rate was 100% (inactive).

In the case of `Fc1ccc(C(c2ccccc2)(c2ccccc2F)n2ccnc2)cc1` (centres undefined) [flutrimazole] (10 µM), the morphology score in assay [1] was found to be 0.166. Moreover, in assay [2], the SARS-CoV-2 infection rate is 108% (inactive).

`CC(C)Cn1cnc2c(N)nc3ccccc3c21` [imiquimod] (10 µM) returned a morphology score in assay [1] of 0.0803. Also, the SARS-CoV-2 infection rate in assay [2] is 106% (inactive).

Regarding `CCC1=C[C@@H]2CN(C1)Cc1c([nH]c3ccccc13)[C@@](C(=O)OC)(c1cc3c(cc1OC)N(C)[C@H]1[C@@](O)(C(=O)OC)[C@H](OC(C)=O)[C@]4(CC)C=CCN5CC[C@]31[C@@H]54)C2` [vinorelbine] (10 µM), the morphology score in assay [1] is -0.193. Moreover, the SARS-CoV-2 infection rate in assay [2] is 115% (inactive).

With `N[C@@H](C(=O)N[C@@H]1C(=O)N2C(C(=O)O)=C(Cl)CS[C@H]12)c1ccccc1` [cefaclor] (10 µM), the morphology score in assay [1] was determined as 0.0453. Moreover, the SARS-CoV-2 infection rate in assay [2] was 104% (inactive).

Turning to `O[C@H]1[C@H]2[C@H](O)CCCN2C[C@H]1O` [swainsonine] (10 µM), the morphology score in assay [1] is -0.0751. For the same compound, in assay [2], the SARS-CoV-2 infection rate is 97% (inactive).

The compound `CC(C)[C@](O)(c1ccc2cc(OC(F)F)c(OC(F)F)cc2c1)c1c[nH]nn1` (10 µM) yielded a morphology score in assay [1] of 0.165. Also, the SARS-CoV-2 infection rate in assay [2] is 102% (inactive).

Consider `Cc1cc(=O)oc2c(C=O)c(O)ccc12` (10 µM), for which the morphology score in assay [1] stood at 0.206. Besides, the SARS-CoV-2 infection rate in assay [2] is 106% (inactive).

Consider `CC1=CC[C@@H](C(C)(C)O)C[C@@H]1O` [sobrepin] (10 µM), for which the morphology score in assay [1] is -0.0987. The SARS-CoV-2 infection rate in assay [2] is 114% (inactive).

For `CN1c2cc3c(cc2N=C(c2ccc(C(=O)O)cc2)c2ccccc21)C(C)(C)CCC3(C)C` (0.833333 µM), in assay [1], the morphology score was -0.141. For the same compound, the SARS-CoV-2 infection rate in assay [2] is 107% (inactive).

`NS(=O)(=O)c1cc2c(cc1C(F)(F)F)NC(Cc1ccccc1)NS2(=O)=O` (centres undefined) [bendroflumethiazide] (10 µM) showed a morphology score in assay [1] of 0.136. For the same compound, the SARS-CoV-2 infection rate in assay [2] is 87.5% (inactive).

With `C[C@@H]1COCCN1c1cc(=O)n2c(n1)N(Cc1cncc(Cl)c1)[C@H](C(F)(F)F)CC2` (0.833333 µM), the morphology score in assay [1] amounted to 0.55. For the same compound, the SARS-CoV-2 infection rate in assay [2] is 70% (inactive).

(Values after the supplement of paper PMC13380429.)
